# Where “and” joins values, the source holds several entries; their conditions need not be identical. Identical values can stand only once. Calls of active or inactive are those of the source.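 The calls were made as follows, unless noted: active = compounds whose cell count with miR-34 switched on is under 0.7 times the count with it off; inactive = the rest.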
# Experiments:
# [1] = liver-stage malaria parasite growth inhibition, primary screen, cell-based, HepG2, luciferase luminescence, HepG2 viability (AID 624349; in the data active = parasite load remaining mostly below about 12%, no sharp cut-off; inactive = mostly above about 10%;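 also: 100% = mean of DMSO negative control wells on the same plate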); details: P. berghei liver stage in HepG2, luciferase luminescence, concentration not given here; parasite load remaining: stronger effect = lower value; viability: measured here: HepG2 viability without parasites
# [2] = stimulators of nuclear beta-catenin in C2C12, primary screen, imaging, WNT3A-conditioned medium, mouse C2C12, NPC library (AID 1117326; in the data active = nuclear beta-catenin stimulation mostly above about 4.2%, no sharp cut-off; inactive = mostly below about 10%); details: stronger effect = higher value
# [3] = stimulators of insulin release from INS-1E, primary screen, cell-based, 5 mM glucose, NPC library (AID 1117329;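 active = compound raises insulin release from rat beta cells at 5 mM glucose, no numeric limit stated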); details: rat INS-1E insulin secretion, at 10 µM, stronger effect = higher value
# [4] = growth inhibition of GSK3B-pretreated HCT116 cells – cell-based, CellTiter-Glo, 0.2 to 20 µM (AID 1117336;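 active = compounds lowering colon cancer cell viability after pretreatment blocking the GSK3B kinase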); details: HCT116 viability after GSK3B inhibitor, at 20 µM, stronger effect = higher value
# [5] = inhibition of endothelial tube formation, primary screen, imaging, VEGF stimulated, CD31 staining, tube area, NPC library (AID 1117340;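 active = compound that reduces growth-factor-driven endothelial tube area in a mixed cell culture, no cutoff stated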); details: VEGF-stimulated ADSC/ECFC co-culture, at 10 µM, stronger effect = higher value
# [6] = glucagon-like peptide 1 release enhancers, primary assay, NCI-H716 cell line, NPC library (AID 1117341;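 active = compound raises GLP1 secretion from the human gut endocrine cells, with no numeric limit stated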); details: NCI-H716 cells, at 10 µM, stronger effect = higher value
# [7] = HCT116 colon cancer cell growth inhibition, primary screen, CellTiter-Glo luminescence, NPC library (AID 1117342;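 active = compounds that lower survival of HCT116 colon cancer cells in the luminescence readout, no numeric limit stated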); details: at 20 µM (top of the series)
# [8] = CellTiter-Glo luminescent readout of SW480 viability loss, NPC library primary (AID 1117343;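 active = compounds that lower viability of the colon cancer cells in the luminescence readout, with no numeric limit stated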); details: CellTiter-Glo luminescence; at 20 µM (top of the series)
# [9] = decreased DLD-1 cellular survival, CellTiter-Glo luminescent readout, NPC compound collection, primary HTS (AID 1117346;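 active = compounds that lower survival of DLD-1 colon cancer cells in the luminescence readout, no cutoff given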); details: DLD-1 viability, CellTiter-Glo luminescence; at 20 µM (top of the series)
# [10] = differential killing of epithelial or mesenchymal cells, primary screen, imaging, PC-3E GFP, TEM4-18 mCherry, co-culture (AID 1345086;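 active = compounds killing one labelled cell type while sparing the other, by normalised counts and ratio limits, not self-fluorescent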;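 as to all read-outs here: cells exposed to compound for 72 h before imaging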;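 as to red/green cell ratio (normalised): normalised mesenchymal count divided by normalised epithelial count so high means epithelial killing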); details: imaging cell counts, at 1 µM; for red/green cell ratio (normalised): actives lie on both sides
# [11] = sensitizers of A549 cells to miR-34 induction, primary screen, imaging, A549 dox-inducible miR-34, nuclei and caspase counts (AID 1347080); details: A549 miR-34 inducible, Hoechst nuclei count, 48 h
# [12] = survival rescue of mitochondrial mutant cells in low glucose, primary screen, MELAS cybrids, Rieske KO mouse fibroblasts, CellTiter-Glo (AID 1508586;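 active = mean z-score across replicates of 1.96 or higher in either the MELAS or the Rieske mutant cell line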;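 also: z relative to plate mean and SD of compound and empty wells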)
# [13] = molecular target: NAD(+) hydrolase SARM1 (Homo sapiens) (UniProt Q6SZW1); test: SARM1 TIR NADase inhibitors, cell lysate, NAD-Glo luminescence (AID 1508614;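 active = compound whose remaining NAD level is above about 45 nM, limit read from the data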;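 also: higher remaining NAD means stronger inhibition of SARM1 NADase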); details: SAM-TIR HEK293T lysate NADase, at 1 µM, stronger effect = higher value
# Sequence of NAD(+) hydrolase SARM1 (Homo sapiens) (Q6SZW1 whole entry, looked up): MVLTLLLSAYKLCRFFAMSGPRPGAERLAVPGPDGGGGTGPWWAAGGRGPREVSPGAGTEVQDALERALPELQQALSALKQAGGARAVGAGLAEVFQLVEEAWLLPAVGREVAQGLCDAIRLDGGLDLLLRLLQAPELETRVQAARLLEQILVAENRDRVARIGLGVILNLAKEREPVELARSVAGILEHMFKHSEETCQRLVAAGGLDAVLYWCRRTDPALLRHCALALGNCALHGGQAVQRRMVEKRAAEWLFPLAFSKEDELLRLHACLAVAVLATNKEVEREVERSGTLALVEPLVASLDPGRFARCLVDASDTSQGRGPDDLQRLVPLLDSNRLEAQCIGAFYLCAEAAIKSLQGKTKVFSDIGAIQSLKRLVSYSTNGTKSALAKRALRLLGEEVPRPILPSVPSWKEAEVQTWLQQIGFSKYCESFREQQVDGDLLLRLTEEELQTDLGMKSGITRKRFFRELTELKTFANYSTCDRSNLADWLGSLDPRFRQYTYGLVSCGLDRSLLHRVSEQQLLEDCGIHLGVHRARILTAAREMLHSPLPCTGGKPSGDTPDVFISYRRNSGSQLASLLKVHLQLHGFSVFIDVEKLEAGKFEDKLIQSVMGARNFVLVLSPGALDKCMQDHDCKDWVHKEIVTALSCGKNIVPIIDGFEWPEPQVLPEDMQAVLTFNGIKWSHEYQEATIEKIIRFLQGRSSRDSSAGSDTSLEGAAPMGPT
# [14] = viability rescue of complex I mutant cybrids, primary screen, cell-based, galactose medium, ATP luminescence (AID 1645843;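 active = z-score of at least 1.8 in each of two replicates, scored against plate mean and spread of sample wells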;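 also: positive z means more ATP and so rescue of galactose-driven cybrid death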); details: complex I mutant cybrid cells, 72 h, stronger effect = higher value
# [15] = test system: Aerobactin synthetase IucA (Klebsiella pneumoniae, hypervirulent); test: IucA enzyme inhibition, biochemical, LOPAC library, absorbance readout (AID 1346212; call rule not given here;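 also: 100% = no compound wells and 0% = no enzyme wells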); details: IucA enzyme assay, absorbance (OD) readout; stronger effect = lower value;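 tested at 8 µM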
# [16] = hESC survival regulators, cell-based (AID 493140; call rule not given here;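 also: cells exposed to compounds for four days before counting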); details: human embryonic stem cell survival screen; stronger effect = higher value
# [17] = molecular target: Mitogen-activated protein kinase 7 (Homo sapiens) (UniProt Q13164); test: ERK5 transactivation activators in reporter cells, primary screen, cell-based, HTS (AID 1508626;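 active = luciferase signal above three times the same-plate solvent-only control wells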;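 also: luciferase driven by Gal4-ERK5 fusion binding five Gal4 sites before minimal TATA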); details: HeLa Gal4-ERK5 transactivation, 18 h, at 5 µM, stronger effect = higher value
# Sequence of Mitogen-activated protein kinase 7 (Homo sapiens) (Q13164 whole entry, looked up, the tested form may be a part): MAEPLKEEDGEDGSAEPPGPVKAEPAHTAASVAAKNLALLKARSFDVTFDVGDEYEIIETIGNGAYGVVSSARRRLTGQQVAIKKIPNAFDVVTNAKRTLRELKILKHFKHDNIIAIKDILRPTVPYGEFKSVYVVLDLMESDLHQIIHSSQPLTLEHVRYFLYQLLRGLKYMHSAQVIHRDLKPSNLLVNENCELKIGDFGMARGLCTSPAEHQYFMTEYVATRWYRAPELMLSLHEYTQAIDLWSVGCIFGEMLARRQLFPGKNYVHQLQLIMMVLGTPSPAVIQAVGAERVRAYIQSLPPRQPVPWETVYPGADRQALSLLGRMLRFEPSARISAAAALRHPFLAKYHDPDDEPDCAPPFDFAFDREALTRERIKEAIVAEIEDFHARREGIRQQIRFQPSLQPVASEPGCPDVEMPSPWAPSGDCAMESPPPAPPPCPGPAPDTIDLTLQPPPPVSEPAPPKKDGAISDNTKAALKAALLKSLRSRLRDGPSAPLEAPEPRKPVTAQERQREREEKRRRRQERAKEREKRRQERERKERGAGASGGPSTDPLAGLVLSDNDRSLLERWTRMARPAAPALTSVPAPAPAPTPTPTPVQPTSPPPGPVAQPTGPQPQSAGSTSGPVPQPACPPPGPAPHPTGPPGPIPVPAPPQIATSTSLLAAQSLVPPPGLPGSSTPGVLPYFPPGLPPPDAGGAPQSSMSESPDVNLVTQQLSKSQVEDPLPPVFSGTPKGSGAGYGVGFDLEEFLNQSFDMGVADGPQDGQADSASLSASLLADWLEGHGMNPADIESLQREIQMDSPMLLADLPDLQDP
# [18] = measured here: epithelial PC-3E GFP cell survival
# [19] = measured here: mesenchymal TEM4-18 mCherry cell survival
# [20] = measured here: relative caspase fold change +Dox/-Dox
# [21] = measured here: total cells with miR-34 induction, stronger effect = lower value
# [22] = measured here: total cells without miR-34 induction
# [23] = MELAS cybrid survival, CellTiter-Glo 48 h, stronger effect = higher value
# [24] = Rieske KO mouse fibroblast survival, CellTiter-Glo 72 h
smiles,measurement,setting,value
O=C(O)Cc1ccccc1,parasite load remaining,[1],25.8% (inactive) and 52.8% (inactive)
same,viability,[1],91.1% and 112%
same,nuclear beta-catenin stimulation,[2]; at 10 µM,0.2% (inactive)
same,nuclear beta-catenin stimulation,"[2]; stimulation, at 2 µM",0.3%
same,insulin secretion stimulation,[3],-1.1% (inactive)
same,viability decrease,[4],-0.05% (inactive)
same,tube area decrease,[5],-39.3% (inactive)
same,GLP1 secretion stimulation,[6],-0.3% (inactive)
same,inhibition of viability,[7],-9.8% (inactive)
same,viability decrease (inhibition),[8],8.6% (inactive)
same,viability decrease (inhibition),[9],0.45% (inactive)
same,red/green cell ratio (normalised),[10],0.91 (inactive)
same,normalised cell number,[10]; [18],1.01
same,normalised cell number,[10]; [19],0.92
same,fold change,[11]; stronger effect = lower value,0.869 (inactive) and 0.823 (inactive)
same,fold change,[11]; [20],4.43 and 1.17
same,cell count,[11]; [21],10700 and 9120
same,cell count,[11]; [22],12300 and 11100
same,z-score,[12]; [23],0.496 (inactive)
same,z-score,[12]; [24],0.0978
same,remaining NAD,[13],10 nM (inactive)
same,z-score,[14],0.455 (inactive)
CC(O)CN1CCN(CC(=O)[O-])CCN(CC(=O)[O-])CCN(CC(=O)[O-])CC1.[Gd+3] (stereo not given),nuclear beta-catenin stimulation,[2]; at 10 µM,-1.8% (inactive)
same,nuclear beta-catenin stimulation,"[2]; stimulation, at 2 µM",-0.7%
same,insulin secretion stimulation,[3],3.6% (inactive)
same,viability decrease,[4],7.8% (inactive)
same,tube area decrease,[5],9.4% (inactive)
same,GLP1 secretion stimulation,[6],-4.3% (inactive)
same,inhibition of viability,[7],0.7% (inactive)
same,viability decrease (inhibition),[8],-1.9% (inactive)
same,viability decrease (inhibition),[9],-6.4% (inactive)
same,red/green cell ratio (normalised),[10],0.9 (inactive)
same,normalised cell number,[10]; [18],1.27
same,normalised cell number,[10]; [19],1.14
same,fold change,[11]; stronger effect = lower value,0.973 (inactive)
same,fold change,[11]; [20],0.913
same,cell count,[11]; [21],8990
same,cell count,[11]; [22],9240
same,remaining NAD,[13],10 nM (inactive)
C=CCN1C[C@H](C)N([C@H](c2ccc(C(=O)N(CC)CC)cc2)c2cccc(OC)c2)C[C@H]1C,nuclear beta-catenin stimulation,[2]; at 10 µM,1.7% (inactive)
same,nuclear beta-catenin stimulation,"[2]; stimulation, at 2 µM",-0.7%
same,insulin secretion stimulation,[3],-1.1% (inactive)
same,viability decrease,[4],4.6% (inactive)
same,tube area decrease,[5],3.8% (inactive)
same,GLP1 secretion stimulation,[6],5.2% (inactive)
same,inhibition of viability,[7],35% (inactive)
same,viability decrease (inhibition),[8],6% (inactive)
same,viability decrease (inhibition),[9],23.5% (inactive)
same,remaining activity,[15],109% (inactive)
same,fold change,"[11]; stronger effect = lower value, cell number ratio, induced over uninduced",0.944 (inactive)
same,fold change,[11]; [20],1.05
same,cell count,[11]; [21],8480
same,cell count,[11]; [22],8990
same,z-score,[14],0.105 (inactive)
CCCCC/C=C\C/C=C\C/C=C\C/C=C\CCCC(=O)NCC(=O)O,survival,[16],96.8 (inactive)
same,nuclear beta-catenin stimulation,[2]; at 10 µM,0.8% (inactive)
same,nuclear beta-catenin stimulation,"[2]; stimulation, at 2 µM",0.6%
same,insulin secretion stimulation,[3],2.2% (inactive)
same,viability decrease,[4],104% (active)
same,tube area decrease,[5],-12.4% (inactive)
same,GLP1 secretion stimulation,[6],5% (inactive)
same,inhibition of viability,[7],103% (active)
same,viability decrease (inhibition),[8],145% (active)
same,viability decrease (inhibition),[9],105% (active)
same,remaining activity,[15],101% (inactive)
same,fold change,[11]; stronger effect = lower value,0.935 (inactive) and 1.01 (inactive)
same,fold change,[11]; [20],1.02
same,cell count,[11]; [21],5930 and 5790
same,cell count,[11]; [22],6340 and 5700
C[C@]12CC[C@H](O)CC1=CC[C@@H]1[C@@H]2CC[C@]2(C)C(=O)CC[C@@H]12,parasite load remaining,[1],67.8% (inactive) and 14.9% (inactive)
same,viability,[1],72.6% and 126%
same,nuclear beta-catenin stimulation,[2]; at 10 µM,3.7% (inactive)
same,nuclear beta-catenin stimulation,"[2]; stimulation, at 2 µM",1.2%
same,insulin secretion stimulation,[3],-3% (inactive)
same,viability decrease,[4],3.8% (inactive)
same,tube area decrease,[5],8% (inactive)
same,GLP1 secretion stimulation,[6],1.9% (inactive)
same,inhibition of viability,[7],-21.8% (inactive)
same,viability decrease (inhibition),[8],113% (active)
same,viability decrease (inhibition),[9],8.95% (inactive)
same,fold change,[11]; stronger effect = lower value,0.917 (inactive)
same,fold change,[11]; [20],1.38
same,cell count,[11]; [21],8820
same,cell count,[11]; [22],9620
same,z-score,[12]; [23],0.542 (inactive)
same,z-score,[12]; [24],-0.656
same,remaining NAD,[13],10 nM (inactive)
same,luciferase signal,[17],48 AU (inactive)
same,z-score,[14],-0.16 (inactive)
CC(C)NCC(O)c1ccc(N)c(C#N)c1 (stereo not given),parasite load remaining,[1],53.9% (inactive)
same,viability,[1],161%
same,nuclear beta-catenin stimulation,[2]; at 10 µM,-0.6% (inactive)
same,nuclear beta-catenin stimulation,"[2]; stimulation, at 2 µM",-0.3%
same,insulin secretion stimulation,[3],2.6% (inactive)
same,viability decrease,[4],25.9% (inactive)
same,tube area decrease,[5],-6.6% (inactive)
same,GLP1 secretion stimulation,[6],8.5% (inactive)
same,inhibition of viability,[7],12.2% (inactive)
same,viability decrease (inhibition),[8],40% (inactive)
same,viability decrease (inhibition),[9],9.6% (inactive)
same,fold change,[11]; stronger effect = lower value,0.911 (inactive) and 0.954 (inactive) and 0.854 (inactive)
same,fold change,[11]; [20],1.24 and 1.48 and 1.65
same,cell count,[11]; [21],6050 and 9400 and 9430
same,cell count,[11]; [22],6640 and 9850 and 11000
same,z-score,[12]; [23],0.636 (inactive)
same,z-score,[12]; [24],1.18
same,z-score,[14],0.17 (inactive) and 0.505 (inactive)
CCCCc1ccc(C(=O)O)nc1,survival,[16],6.17 (inactive)
same,parasite load remaining,[1],113% (inactive) and 80.1% (inactive)
same,viability,[1],102% and 74.9%
same,nuclear beta-catenin stimulation,[2]; at 10 µM,0.7% (inactive)
same,nuclear beta-catenin stimulation,"[2]; stimulation, at 2 µM",2.6%
same,insulin secretion stimulation,[3],0.5% (inactive)
same,viability decrease,[4],9.1% (inactive)
same,tube area decrease,[5],-19.3% (inactive)
same,GLP1 secretion stimulation,[6],-1.2% (inactive)
same,inhibition of viability,[7],25.9% (inactive)
same,viability decrease (inhibition),[8],82.1% (active)
same,viability decrease (inhibition),[9],3.1% (inactive)
same,remaining activity,[15],102% (inactive)
same,fold change,[11]; stronger effect = lower value,0.891 (inactive) and 0.841 (inactive)
same,fold change,[11]; [20],1.39 and 1.24
same,cell count,[11]; [21],9790 and 8980
same,cell count,[11]; [22],11000 and 10700
same,z-score,[14],0.395 (inactive)

# — PubChem BioAssay
